M1 antag: blocks human M1 muscarinic receptor; 360,000 compounds, 1.3% hits; P11229; CHO-K1 hM1, Fluo-8 calcium fluorescence, ACh EC80 antagonist; inhibition, % at 3 µM;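 active means percent inhibition above its own plate's cutoff, namely the mean of that plate's compound wells plus 3 SD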;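 further: peak over basal fluorescence ratio during 140 s after agonist addition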
Target sequence (P11229 whole entry, looked up): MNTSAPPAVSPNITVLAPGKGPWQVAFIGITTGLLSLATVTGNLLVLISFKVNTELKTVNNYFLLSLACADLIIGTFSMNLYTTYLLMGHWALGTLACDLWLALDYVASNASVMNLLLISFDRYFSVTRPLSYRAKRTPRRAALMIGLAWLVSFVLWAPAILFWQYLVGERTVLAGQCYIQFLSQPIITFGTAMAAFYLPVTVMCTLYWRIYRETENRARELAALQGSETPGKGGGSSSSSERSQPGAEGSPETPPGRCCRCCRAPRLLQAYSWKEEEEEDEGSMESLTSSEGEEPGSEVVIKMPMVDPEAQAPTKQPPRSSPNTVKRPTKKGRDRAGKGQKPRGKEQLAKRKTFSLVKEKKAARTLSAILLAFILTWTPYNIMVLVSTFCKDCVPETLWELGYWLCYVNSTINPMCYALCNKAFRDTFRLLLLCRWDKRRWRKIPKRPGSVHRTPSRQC
M1 ag parental: nonselective activator or artifact in parental CHO-K1 cells. AID 602248. Fluo-8 calcium fluorescence; scaled to maximal ATP response, vehicle zero. activation, % at 3 µM. 360,000 compounds, 0.48% hits; in the data active means activation above about 15%;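 further: untransfected CHO-K1 host cells lacking M1 receptor as counterscreen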
CHO-K1 Ca antag: counter-screen for M1 antagonists: effect in parental CHO-K1 cells; 360,000 compounds, 0.6% hits; AID 602250; ATP-induced calcium, Fluo-8 fluorescence; inhibition, % at 3 µM;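 active means inhibition above a per-plate cutoff, the plate's mean sample inhibition plus 3 SD, cut at about 24% in these data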
M1 ag: activates human CHRM1 receptor; CHO-K1 hM1, Fluo-8 calcium fluorescence, agonist mode; 0% DMSO, 100% acetylcholine EC100; activation, % at 3 µM; 360,000 compounds, 0.33% hits; AID 588814;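 active means activation above the run's mean compound activation plus 3 SD, cut at about 16% in these data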;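 further: peak over basal fluorescence ratio within a 140 s kinetic read after compound addition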
CHRM1 PAM: potentiates human M1 receptor response to acetylcholine. CHO-K1 hM1, Fluo-8 calcium fluorescence, ACh EC20; 0% = ACh EC20, 100% = maximal ACh. activation, % at 3 µM. 360,000 compounds, 0.088% hits. AID 588819; in the data active means activation above about 19%, passing the limit was not always enough
CHO-K1 Ca PAM: counter-screen for M1 PAMs: effect in parental CHO-K1 cells; AID 602247; activation, % at 3 µM; ATP EC20, Fluo-8 calcium fluorescence; 0% at ATP EC20, 100% at ATP max; 360,000 compounds, 0.02% hits;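 active means activation above the run cutoff, the mean activation of all test compounds plus 3 SD, cut at about 40% in these data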;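 further: peak over basal fluorescence ratio in a 140 s read after ATP addition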
Hits are given with their value; - = inactive. Rows were chosen to be rich in hits. Some 2.4% of all compounds tested hit in one or more screens of this group.

SMILES	M1 antag	M1 ag parental	CHO-K1 Ca antag	M1 ag	CHRM1 PAM	CHO-K1 Ca PAM
Cn1nnnc1SCC(=O)NCCc1ccc(Cl)cc1	-	-	-	-	-	-
CC(C)[C@H](NC(=O)c1ccccc1)C(=O)OCC(=O)c1c(N)n(C)c(=O)n(C)c1=O	29.4	-	-	-	-	-
CC(Nc1ncnc2sccc12)c1ccccc1 (stereo unspecified)	-	16	-	-	-	-
Nc1c(C=C2C=CC(=O)C=C2)c(=O)nc2sc(CC(=O)N3CCCC3)nn12	-	-	-	-	-	-
N=c1ccn(Cc2cccc(F)c2)cc1	41.7	-	-	-	-	-
O=C(N/N=C\c1ccc(Cl)cc1)C1=NOC2COC3(CCN(c4ccc([N+](=O)[O-])cc4)CC3)OCC12 (stereo unspecified)	-	-	-	-	-	-
Cc1cc2nc3c(=O)n(CCc4ccccc4)c(=O)[nH]c3nc2cc1N	-	26	-	-	-	-
Cn1cnc2cc(NCc3ccccc3Cl)ccc21	-	-	-	-	-	-
CC(C)OC(=O)Nc1ccc2c(c1)N(C(=O)N1CCN(C)CC1)c1ccccc1CC2	78.2	-	-	-	-	-
Cc1ccsc1C(=O)NNC(=O)COc1ccccc1Cl	-	-	31	-	-	-
NC(=O)CN1CCOCCOCCN(CC(N)=O)CCOCCOCC1	-	-	49	-	-	-
CCN1C(=O)c2ccccc2S(=O)(=O)c2ccc(C(=O)N3CCOCC3)cc21	-	-	-	-	-	-
c1ccc(CN2CCN(C(c3ccccc3)c3nnnn3Cc3ccccc3)CC2)cc1 (stereo unspecified)	-	-	-	-	-	-
O=C(CNC(=O)c1cccc(Cl)c1)Nc1ccc(F)c(F)c1F	-	-	-	-	-	-
CCOC(=O)N1CCN(C(=O)c2ccc(OCC)c(OCC)c2)CC1	-	-	37.3	-	-	-
COc1ccc(Cn2c(-c3ccc(OC)cc3)n[nH]c2=S)cc1	-	-	-	-	-	-
COc1ccc(N=Nc2ccc(O)c3ncccc23)cc1	-	-	-	-	-	-
O=C(CCCN1CCC(O)(c2cccc(C(F)(F)F)c2)CC1)c1ccc(F)cc1	-	-	-	-	-	-
O=C(OCC(=O)N(C1CCCCC1)C1CCCCC1)c1ccc(Cl)nc1	-	-	-	-	23.6	-
Cc1cccc(C)c1C(=NCCCN(C)C)c1ccccc1	79	-	-	-	-	-
C[N+](C)(C)CC/C=C1/c2ccccc2CSc2ccccc21	96.1	-	-	-	-	-
NC(=O)COC(=O)c1ccc(Cl)c(S(=O)(=O)N2CCCCCC2)c1	-	-	-	-	-	-
O=C(C[n+]1ccccc1)c1ccc(NC(=O)c2ccccc2)cc1	-	-	-	-	-	-
C/C(=C\c1ccccc1)C(=O)Nc1ccc(Cl)cn1	31	-	-	-	-	-
CCOc1ccc(NC(=S)N(CCCN2CCCC2)Cc2cccn2Cc2ccc(Cl)cc2)cc1	-	-	-	-	-	-
SMILES	M1 antag	M1 ag parental	CHO-K1 Ca antag	M1 ag	CHRM1 PAM	CHO-K1 Ca PAM
CCOC(=O)C1CCCN(C(=O)Cc2c(C(=O)O)[nH]c3ccccc23)C1 (stereo unspecified)	63.8	-	-	73.3	-	-
CCC(C(=O)Nc1cccc(S(=O)(=O)N(C)c2ccccc2)c1)c1ccccc1 (stereo unspecified)	-	-	-	-	-	-
COC(=O)c1ccccc1Nc1cc(C)nc2nc(C)nn12	-	-	-	-	-	-
N#CCC(=O)N/N=C/c1cc([N+](=O)[O-])ccc1N1CCOCC1	-	-	26	-	-	-
Cc1ccc(NC(=O)c2ccc(OC(=O)c3ccco3)cc2)cc1	-	-	-	-	-	-
CN(C)c1ccc(NC(=O)c2cccc(C(=O)Nc3ccc(N(C)C)cc3)n2)cc1	-	-	27.5	-	-	-
Cc1cc(C(=O)NC2CCCc3c2cnn3-c2cccc(C)c2C)n(C)n1 (stereo unspecified)	34	-	30	-	-	-
CN(C)CC(=O)N1c2ccccc2Sc2ccc(Cl)cc21	98.9	-	-	-	-	-
CS(=O)(=O)N1CCN(C(=O)C2c3ccccc3Oc3ccccc32)CC1	46.9	-	-	-	-	-
O=C(Cc1ccc2c(c1)OCCO2)N1CCN(S(=O)(=O)c2cccc(Cl)c2Cl)CC1	-	-	-	-	-	-
CCCc1nc2oc3c(Cl)ncnc3c2c2c1CCCC2	52.5	-	-	-	-	-
O=C1C(=O)N(CCN2CCOCC2)C(c2ccc(F)cc2)/C1=C(/O)c1ccc(S(=O)(=O)N2CCOCC2)cc1 (stereo unspecified)	31.1	-	-	-	-	-
COc1ccc(-c2noc(N3CCC(C(=O)NCCCN4CCC(C)CC4)CC3)n2)cc1	32.0	-	-	-	-	-
Cc1nnc(NC(=O)c2ccco2)s1	-	-	25.7	-	-	-
CCOC(=O)c1nn(-c2ccccc2)c(C)c1C(C)=O	-	-	-	-	-	-
COc1cc(SC)ccc1C(=O)Nc1ccc2c(c1)OCCO2	-	17	-	-	-	-
O=C(C1CC1)N1CCc2[nH]c3ccccc3c2C1	-	-	-	-	-	-
CC(=NNC(=S)Nc1cccc(Cl)c1)c1ccccn1	-	-	-	-	-	-
CC1(C)C(=O)Nc2ccccc2N1C(=O)COC(=O)CNS(=O)(=O)c1ccc(F)c(F)c1F	-	-	24	-	-	-
CC1CN(S(=O)(=O)c2cccc(C(=O)N(C)C3CCCCC3)c2)CC(C)O1 (stereo unspecified)	-	-	-	-	-	-
Cc1cccc(OCCNc2ccc(C(F)(F)F)cc2[N+](=O)[O-])c1	-	-	-	-	-	-
CCn1c(SCC(=O)N2CCCC2)nc2c1c(=O)n(C)c(=O)n2C	-	-	-	-	-	-
O=C(Nc1ccc(OC(F)(F)F)cc1)N1CCc2nc(NCc3cccc(Oc4ccccc4)c3)ncc2C1	43	-	-	-	-	-
COc1ccccc1NS(=O)(=O)c1cccc(NC(=O)Nc2ccccc2)c1	59.2	18.4	37.0	-	-	-

High-throughput results from PubChem BioAssay.
